Assay [1] deals with Nuclear receptor coactivator 3 (Homo sapiens) (UniProt Q9Y6Q9). Kind of assay: SRC3 coactivator transcriptional activity inhibitors, confirmation, cell-based, luminescence, quadruplicate (AID 588792;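 active = mean inhibition over 43.08%, the solvent-only control mean plus 3 SD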;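 note: 0% = DMSO treated cells and 100% = gossypol at 36 µM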). The following applies: HEK293 GAL4-SRC3 luciferase reporter, at 3.6 µM, active compounds read high. (A reporter such as luciferase makes a cellular process visible.)
Sequence of Nuclear receptor coactivator 3 (Homo sapiens) (Q9Y6Q9 whole entry, looked up, the tested form may be a part): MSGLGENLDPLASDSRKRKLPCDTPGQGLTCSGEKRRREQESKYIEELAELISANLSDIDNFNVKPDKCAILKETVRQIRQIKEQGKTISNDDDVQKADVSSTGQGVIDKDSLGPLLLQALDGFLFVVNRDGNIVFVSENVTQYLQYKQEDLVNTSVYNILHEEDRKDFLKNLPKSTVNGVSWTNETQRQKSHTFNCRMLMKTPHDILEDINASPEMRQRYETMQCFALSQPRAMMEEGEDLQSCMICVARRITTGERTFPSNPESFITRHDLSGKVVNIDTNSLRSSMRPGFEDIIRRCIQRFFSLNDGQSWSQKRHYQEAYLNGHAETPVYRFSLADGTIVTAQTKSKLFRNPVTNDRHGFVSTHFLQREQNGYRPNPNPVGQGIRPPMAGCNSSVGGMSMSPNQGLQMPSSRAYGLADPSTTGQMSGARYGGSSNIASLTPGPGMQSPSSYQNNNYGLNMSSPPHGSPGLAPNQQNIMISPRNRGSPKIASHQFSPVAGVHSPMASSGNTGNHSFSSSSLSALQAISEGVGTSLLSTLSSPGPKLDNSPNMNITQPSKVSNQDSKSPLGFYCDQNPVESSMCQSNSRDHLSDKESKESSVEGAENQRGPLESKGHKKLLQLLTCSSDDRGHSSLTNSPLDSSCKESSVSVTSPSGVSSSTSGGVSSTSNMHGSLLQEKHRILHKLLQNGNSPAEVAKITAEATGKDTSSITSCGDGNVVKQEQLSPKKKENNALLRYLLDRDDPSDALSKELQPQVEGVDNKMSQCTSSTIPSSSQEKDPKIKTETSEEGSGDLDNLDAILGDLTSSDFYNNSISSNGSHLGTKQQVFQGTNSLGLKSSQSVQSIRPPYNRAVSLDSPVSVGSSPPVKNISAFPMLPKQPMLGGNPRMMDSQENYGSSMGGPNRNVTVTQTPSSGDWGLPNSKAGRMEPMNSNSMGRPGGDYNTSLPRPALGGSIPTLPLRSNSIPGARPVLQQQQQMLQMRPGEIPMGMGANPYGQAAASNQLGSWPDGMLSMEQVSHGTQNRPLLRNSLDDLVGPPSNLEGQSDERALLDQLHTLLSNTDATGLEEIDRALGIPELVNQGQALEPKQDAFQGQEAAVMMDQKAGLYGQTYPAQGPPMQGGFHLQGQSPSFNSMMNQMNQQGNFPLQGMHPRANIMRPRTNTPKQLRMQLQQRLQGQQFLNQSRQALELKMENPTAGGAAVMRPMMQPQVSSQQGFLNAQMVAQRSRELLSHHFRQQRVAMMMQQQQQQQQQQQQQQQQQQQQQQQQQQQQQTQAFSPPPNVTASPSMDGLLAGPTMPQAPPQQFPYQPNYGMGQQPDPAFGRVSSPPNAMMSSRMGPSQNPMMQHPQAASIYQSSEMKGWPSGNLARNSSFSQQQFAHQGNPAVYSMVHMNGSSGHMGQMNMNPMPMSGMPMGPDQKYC
For assay [2], the system named is transactivating tegument protein VP16 (Human herpesvirus 1), Gal4-VP16 luciferase reporter. Nature of the assay: VP16 transactivation inhibitors, counter-screen for SRC3 inhibitor project, cell-based, luminescence, high throughput (AID 588794; in the data active = inhibition above about 30%). The following applies: mammalian cells, VP16-driven luciferase reporter luminescence; at 3.6 µM; active compounds read high.
Assay [3] deals with Nuclear receptor coactivator 1 (Homo sapiens) (UniProt Q15788). Kind of assay: SRC1 coactivator transcriptional activity inhibitors, confirmation, cell-based, luminescence, quadruplicate (AID 588820;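 active = mean inhibition above 46.68%, the untreated control wells mean plus 3 SD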;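 note: 0% = DMSO wells and 100% = gossypol 36 µM treated wells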). The conditions noted are these: HEK293 GAL4-SRC1 luciferase reporter, at 3.6 µM, active compounds read high.
Sequence of Nuclear receptor coactivator 1 (Homo sapiens) (Q15788 whole entry, looked up, the tested form may be a part): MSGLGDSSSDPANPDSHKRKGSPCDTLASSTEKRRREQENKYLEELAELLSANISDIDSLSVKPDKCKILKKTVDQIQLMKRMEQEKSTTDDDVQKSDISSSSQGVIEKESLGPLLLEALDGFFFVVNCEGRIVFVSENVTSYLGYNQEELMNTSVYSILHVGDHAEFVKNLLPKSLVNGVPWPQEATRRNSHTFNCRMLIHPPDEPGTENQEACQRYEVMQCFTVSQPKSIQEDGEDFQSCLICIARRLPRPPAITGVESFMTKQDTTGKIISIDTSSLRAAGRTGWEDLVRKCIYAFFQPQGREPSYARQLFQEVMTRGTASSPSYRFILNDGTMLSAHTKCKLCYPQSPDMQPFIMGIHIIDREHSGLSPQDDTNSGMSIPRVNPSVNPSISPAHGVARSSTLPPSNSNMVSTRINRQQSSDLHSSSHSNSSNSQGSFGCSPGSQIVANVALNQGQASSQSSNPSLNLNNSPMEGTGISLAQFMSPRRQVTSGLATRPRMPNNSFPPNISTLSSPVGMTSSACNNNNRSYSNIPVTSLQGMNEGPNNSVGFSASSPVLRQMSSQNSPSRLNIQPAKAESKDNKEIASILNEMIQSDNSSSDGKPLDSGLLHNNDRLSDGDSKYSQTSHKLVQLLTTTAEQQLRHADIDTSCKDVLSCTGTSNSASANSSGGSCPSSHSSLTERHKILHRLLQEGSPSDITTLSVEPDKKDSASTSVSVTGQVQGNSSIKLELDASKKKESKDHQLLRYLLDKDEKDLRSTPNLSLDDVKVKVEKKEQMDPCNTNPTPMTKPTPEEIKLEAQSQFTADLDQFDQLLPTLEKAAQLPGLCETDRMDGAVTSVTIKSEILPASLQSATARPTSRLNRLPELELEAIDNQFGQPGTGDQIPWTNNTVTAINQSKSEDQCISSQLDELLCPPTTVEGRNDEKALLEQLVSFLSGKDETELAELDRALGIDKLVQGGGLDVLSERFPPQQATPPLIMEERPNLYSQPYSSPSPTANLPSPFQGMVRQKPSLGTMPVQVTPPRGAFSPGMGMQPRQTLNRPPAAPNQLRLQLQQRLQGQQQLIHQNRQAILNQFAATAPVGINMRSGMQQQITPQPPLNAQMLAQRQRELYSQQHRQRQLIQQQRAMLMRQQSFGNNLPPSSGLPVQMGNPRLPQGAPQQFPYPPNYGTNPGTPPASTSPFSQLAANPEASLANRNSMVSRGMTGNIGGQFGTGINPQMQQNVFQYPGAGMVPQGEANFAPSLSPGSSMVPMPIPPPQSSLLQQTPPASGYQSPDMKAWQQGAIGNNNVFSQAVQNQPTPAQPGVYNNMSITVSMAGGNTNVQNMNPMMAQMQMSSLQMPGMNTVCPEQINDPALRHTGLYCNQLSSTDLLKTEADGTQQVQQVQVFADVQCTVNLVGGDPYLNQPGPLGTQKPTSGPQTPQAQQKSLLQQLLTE
Assay [4] is described as follows: VP16 transactivation inhibitors, counter-screen for SRC1 inhibitor project, cell-based, luminescence, high throughput (AID 588824; in the data active = inhibition above about 25%). The conditions noted are these: cell-based VP16 transactivation luciferase luminescence; at 3.6 µM; active compounds read high. For orientation: A counterscreen serves to expose hits that act by an unwanted route or on another target.
Assay [5] can be described thus: StAR promoter reporter inhibitors, counter-screen for LRH-1 inverse agonist project, cell-based, luminescence, high throughput (AID 651611). The conditions noted are these: StAR promoter luciferase reporter counterscreen, at 3.6 µM, active compounds read high.
Assay [6] deals with Nuclear receptor subfamily 5 group A member 2 (Homo sapiens) (UniProt O00482). Nature of the assay: LRH-1 (NR5A2) inverse agonists, retest, confirmation, cell-based, luminescence (AID 651613; in the data active = inhibition above about 42%;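 note: HEK293T cells co-transfected with LRH-1 and StAR promoter luciferase reporter; 0% = vehicle wells and 100% = parental cells lacking receptor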). The following applies: cell-based LRH-1 luciferase reporter, inverse agonism; at 3.6 µM; active compounds read high.
Sequence of Nuclear receptor subfamily 5 group A member 2 (Homo sapiens) (O00482 whole entry, looked up): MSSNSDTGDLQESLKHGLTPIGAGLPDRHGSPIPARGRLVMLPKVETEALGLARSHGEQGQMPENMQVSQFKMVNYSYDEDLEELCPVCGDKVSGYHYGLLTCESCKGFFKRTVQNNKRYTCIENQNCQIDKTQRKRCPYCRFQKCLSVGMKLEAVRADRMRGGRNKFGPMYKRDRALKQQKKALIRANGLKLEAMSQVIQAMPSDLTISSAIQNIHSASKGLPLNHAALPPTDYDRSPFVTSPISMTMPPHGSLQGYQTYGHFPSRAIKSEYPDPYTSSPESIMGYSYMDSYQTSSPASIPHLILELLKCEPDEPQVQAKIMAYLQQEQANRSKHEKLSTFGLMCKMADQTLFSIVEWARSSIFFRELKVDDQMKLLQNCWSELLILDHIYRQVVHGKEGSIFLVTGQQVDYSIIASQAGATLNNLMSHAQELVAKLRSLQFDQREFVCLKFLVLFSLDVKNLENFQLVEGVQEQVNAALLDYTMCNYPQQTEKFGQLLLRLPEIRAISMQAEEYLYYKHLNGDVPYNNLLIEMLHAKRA
Assay [7] has as its target Steroidogenic factor 1 (Homo sapiens) (UniProt Q13285). Kind of assay: SF1 (NR5A1) inverse agonists, counter-screen for LRH-1 inverse agonist project, cell-based, luminescence, high throughput (AID 651614; in the data active = inhibition above about 44%;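 note: cells cotransfected with StAR promoter reporter and SF1 expression vector; 0% = vehicle on cells with receptor and 100% = vehicle on cells lacking receptor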). The following applies: cell-based SF1 luciferase reporter, at 3.6 µM, active compounds read high.
A short description of assay [8]: VP16 transactivation reporter inhibitors, counter-screen for LRH-1 inverse agonist project, cell-based, luminescence, high throughput (AID 651615; in the data active = inhibition above about 33%). The following applies: Gal4-VP16 luciferase reporter cells, at 3.6 µM, active compounds read high.
Assay [9] relates to transactivating tegument protein VP16 (Human herpesvirus 1). Nature of the assay: VP16 transactivation reporter inhibitors, counter-screen for SRC2 inhibitor project, cell-based, luminescence, single concentration (AID 652007; in the data active = inhibition above about 36%). The following applies: cell-based VP16 transactivation luciferase reporter, at 8.9 µM, active compounds read high.
Assay [10] concerns the target Nuclear receptor coactivator 2 (Homo sapiens) (UniProt Q15596). Nature of the assay: SRC2 coactivator transcriptional activity inhibitors, confirmation, cell-based, luminescence, HEK293, triplicate (AID 652008;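 active = mean inhibition above 46.5%, the solvent-only control mean plus 3 SD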;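 note: 0% = DMSO-treated cells and 100% = Gossypol at 36 µM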). The following applies: HEK293 GAL4-SRC2 luciferase reporter, at 8.9 µM, active compounds read high.

SMILES strings stand for the structures. A number with no mark means an inactive call. Active and inactive are the calls of the source. Cut-off read from the data, not from the text of the source, unless noted: active = inhibition above about 28%; inactive = the rest.

Sequence of Nuclear receptor coactivator 2 (Homo sapiens) (Q15596 whole entry, looked up, the tested form may be a part): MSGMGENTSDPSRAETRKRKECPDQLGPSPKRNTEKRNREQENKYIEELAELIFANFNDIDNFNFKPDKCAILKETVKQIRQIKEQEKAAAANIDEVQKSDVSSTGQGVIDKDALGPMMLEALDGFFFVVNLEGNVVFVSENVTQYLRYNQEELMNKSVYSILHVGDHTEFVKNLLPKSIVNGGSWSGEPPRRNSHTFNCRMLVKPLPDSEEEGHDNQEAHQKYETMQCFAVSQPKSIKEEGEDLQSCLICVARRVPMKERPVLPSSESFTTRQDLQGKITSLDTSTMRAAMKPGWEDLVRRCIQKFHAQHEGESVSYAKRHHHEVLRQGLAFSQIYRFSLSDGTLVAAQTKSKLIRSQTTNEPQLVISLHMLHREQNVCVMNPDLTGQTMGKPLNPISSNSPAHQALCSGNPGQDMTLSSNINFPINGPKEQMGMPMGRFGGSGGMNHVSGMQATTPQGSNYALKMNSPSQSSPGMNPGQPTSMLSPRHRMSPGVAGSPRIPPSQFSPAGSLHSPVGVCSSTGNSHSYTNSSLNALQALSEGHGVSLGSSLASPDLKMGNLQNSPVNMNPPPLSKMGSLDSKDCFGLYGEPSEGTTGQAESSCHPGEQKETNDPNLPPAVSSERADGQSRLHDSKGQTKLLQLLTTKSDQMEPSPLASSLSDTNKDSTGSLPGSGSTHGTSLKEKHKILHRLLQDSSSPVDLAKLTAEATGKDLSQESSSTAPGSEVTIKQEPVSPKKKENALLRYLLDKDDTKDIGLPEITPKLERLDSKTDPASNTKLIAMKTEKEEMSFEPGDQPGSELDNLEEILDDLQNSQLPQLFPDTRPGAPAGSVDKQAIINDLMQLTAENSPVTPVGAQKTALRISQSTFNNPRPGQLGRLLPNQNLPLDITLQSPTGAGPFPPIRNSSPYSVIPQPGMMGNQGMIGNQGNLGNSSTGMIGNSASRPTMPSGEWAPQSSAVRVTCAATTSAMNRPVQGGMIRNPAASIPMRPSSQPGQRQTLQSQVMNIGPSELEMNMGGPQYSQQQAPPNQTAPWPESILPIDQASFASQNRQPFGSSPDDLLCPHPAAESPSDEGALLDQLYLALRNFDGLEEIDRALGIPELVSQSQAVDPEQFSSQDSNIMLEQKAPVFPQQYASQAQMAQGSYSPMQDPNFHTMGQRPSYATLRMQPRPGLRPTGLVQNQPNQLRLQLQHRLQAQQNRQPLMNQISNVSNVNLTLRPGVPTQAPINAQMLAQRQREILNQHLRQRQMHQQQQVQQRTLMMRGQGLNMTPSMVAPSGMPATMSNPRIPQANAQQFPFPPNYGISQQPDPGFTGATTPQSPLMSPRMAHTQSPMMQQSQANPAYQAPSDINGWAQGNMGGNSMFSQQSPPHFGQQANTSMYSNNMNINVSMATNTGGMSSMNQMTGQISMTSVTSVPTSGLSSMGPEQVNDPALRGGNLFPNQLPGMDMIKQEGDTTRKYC

For the molecule `CC1C(OC(=O)CCC(=O)NC(C)(C)CO)O[C@H]2OC3(C)CC[C@H]4[C@H](C)CCC1C24OO3` (some centres undefined), the inhibition (as a rule, the change of the read-out against control, counted positive when it falls) was 55.9% (active) in [1]; 79.9% (active) in assay [2]; 51.9% (active) in assay [3]; 81.2% (active) in assay [4]; 76.2% (active) in assay [5]; 101% (active) in assay [6]. The inhibition in [7] is 91% (active); in assay [8] it was 84% (active).

For `O=[N+]([O-])c1ccc(N2CCOCC2)c2c1no[n+]2[O-]`, the inhibition in assay [1] is 82.4% (active); in [2], 62.9% (active); in assay [3], 23%; in assay [4] it was 62.2% (active); in [5], 94.1% (active); in assay [6], 101% (active). For the same molecule, the values for the inhibition in [7] and in assay [8] were 92.6% (active) and 70.7% (active), respectively.

Consider `CC1CC(C)(O)CC(C(O)CC2CC(=O)NC(=O)C2)C1=O` (centres undefined), for which the inhibition is 96.7% (active) in [1]; 95.7% (active) in assay [2]; 89.7% (active) in assay [3]; 94.9% (active) in assay [4]; 96.2% (active) in [5]; 110% (active) in [6]. Moreover, the inhibition was 98.5% (active) in assay [7] and 98.1% (active) in [8].

With `CC(=O)OCC12CC(OC(=O)CC(C)C)C(C)=CC1OC1C(O)C(OC(C)=O)C2(C)C12CO2` (centres undefined), the inhibition in assay [1] is 95.1% (active); in [2] it was 91.9% (active); in assay [3], 88.5% (active); in [4], 88.9% (active); in assay [5], 97% (active); in [6], 110% (active). Besides, the inhibition in assay [7] is 98.3% (active); in assay [8], 97.8% (active); in assay [9], 79.1% (active); in [10] it was 75.4% (active).

`COC1CC2C=C(C)C=CC=CC(=O)NC(c3ccccc3)CC=CCCC(O)CC(=O)C2=C1O` (centres undefined): the inhibition in assay [1] was 75.1% (active); in [2], 84% (active); in [3] it was 29.9%; in assay [4], 84.7% (active); in assay [5] it was 81.7% (active); in assay [6] it was 107% (active). For the same molecule, the inhibition in [7] is 95.6% (active); in assay [8], 89.8% (active).

`COc1cc2cc(C(=O)N3CC(COS(C)(=O)=O)c4ccc(O)cc43)[nH]c2c(OC)c1OC` (centres undefined): the inhibition is 97.5% (active) in assay [1]; 96.2% (active) in assay [2]; 96% (active) in assay [3]; 95.7% (active) in assay [4]; 98% (active) in [5]; 111% (active) in assay [6]. The figures for the inhibition in assay [7] and in [8] were 99.2% (active) and 98.2% (active), respectively.

`Cc1ccc(-c2cc(-c3ccccc3)cc(-c3ccccc3)[n+]2-c2ccccc2)cc1`: the inhibition in assay [1] was 86.4% (active); in [2], 89.9% (active); in assay [3] it was 67.6% (active); in assay [4] it was 85.6% (active); in assay [5] it was 83.6% (active); in [6] it was 110% (active). The inhibition in assay [7] is 91.4% (active); in assay [8] it was 95.2% (active); in [9] it was 70% (active); in assay [10], 61.8% (active).

`C[C@]12CC[C@H](O)C[C@H]1CC[C@@H]1[C@@H]2C[C@@H](O)[C@]2(C)[C@@H](C3=CC(=O)OC3)CC[C@]12O`: the inhibition in [1] is 88.8% (active); in [2], 65.8% (active); in [3], 13.8%; in assay [4], 65.4% (active); in assay [5], 94.8% (active); in assay [6] it was 107% (active). Moreover, the inhibition in [7] is 96% (active); in assay [8] it was 77.7% (active).

Take `C=CCn1c(O)c(C(C)=NCc2cc(OC)cc(OC)c2)c(=O)[nH]c1=O`: the inhibition in [1] was 49.6% (active); in [2] it was 28.2%; in assay [3], 43%; in assay [4] it was 24.5%; in [5], 42.4% (active); in [6], 66.4% (active). Further, the inhibition is 57.7% (active) in assay [7] and 43.6% (active) in [8].

For the molecule `CC(C)CC(NC(=O)CCCNC(=O)CCC(=O)OC1O[C@H]2OC3(C)CC[C@H]4[C@H](C)CCC(C1C)C24OO3)C(=O)O` (some centres undefined), the inhibition is 54.4% (active) in [1]; 77.2% (active) in assay [2]; 53.3% (active) in [3]; 76.9% (active) in [4]; 72.2% (active) in [5]; 101% (active) in [6]. Further, the inhibition is 91% (active) in [7] and 86.4% (active) in [8].

`Clc1ccc(C[n+]2c(-c3ccccc3)cc(-c3ccccc3)cc2-c2ccccc2)cc1`: the inhibition is 83.5% (active) in assay [1]; 66% (active) in assay [2]; 53.1% (active) in [3]; 73.6% (active) in assay [4]; 70.8% (active) in assay [5]; 110% (active) in [6]. For the same molecule, the figures for the inhibition in [7] and in assay [8] were 89.8% (active) and 94% (active), respectively.

Take `O=c1[nH]c2ccccc2n1C1CCN(C(c2ccccc2OC(F)(F)F)c2nnnn2-c2ccc3c(c2)OCCO3)CC1` (centres undefined): the inhibition is 27.6% in [1]; -1.84% in [2]; -23.1% in assay [3]; -0.24% in assay [4]; 61.8% (active) in assay [5]; 37.3% in assay [6]. For the same molecule, the inhibition in assay [7] was 43.7% (active); in assay [8], 39.8% (active).

As to `COc1ccc(-c2cc(-c3ccccc3)[n+](C)c(-c3ccccc3)c2)cc1`, the inhibition in [1] is 35.9%; in assay [2] it was 57.7% (active); in assay [3], 34.3%; in [4], 51.3% (active); in assay [5], 60.2% (active); in assay [6] it was 96% (active). For the same molecule, the inhibition in assay [7] is 84.5% (active); in assay [8], 77.1% (active).

As for `c1ccc(-c2cc(-c3ccccc3)[n+](-c3ccccc3)c(-c3ccccc3)c2)cc1`, the inhibition in assay [1] is 61.7% (active); in [2] it was 75.9% (active); in [3], 49.1% (active); in assay [4] it was 81.6% (active); in [5], 69.6% (active); in assay [6], 104% (active). The inhibition in [7] was 81.3% (active); in assay [8] it was 89.4% (active).

As for `NC(=S)c1cn(C2OC(CO)C(O)C2O)c2ncnc(N)c12` (centres undefined), the inhibition in [1] was 97.4% (active); in [2], 95.9% (active); in assay [3] it was 89.7% (active); in assay [4] it was 96.2% (active); in assay [5] it was 93.2% (active); in assay [6], 109% (active). In addition, the inhibition is 98% (active) in assay [7], 97.9% (active) in [8], 69.4% (active) in assay [9] and 71.6% (active) in [10].

With `CC[C@@]1(O)C(=O)OCc2c1cc1n(c2=O)Cc2cc3c(NC(=O)CN)cccc3nc2-1`, the inhibition in [1] is 61.8% (active); in assay [2], 9.37%; in assay [3] it was 55.3% (active); in assay [4], -2.11%; in assay [5], 42.7% (active); in [6], 70% (active). In addition, the values for the inhibition in assay [7] and in assay [8] were 59.3% (active) and 9.93%, respectively.
